# Measurements: PubChem BioAssay (NCI)
# Compounds without any hit were thinned out: in the full panel of roughly 83,000, 20% have a hit.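 Assay: single dose, 48 h. Readout: percent growth (0 = no net growth; negative = cell death). Active: <10.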 A number with no mark means an inactive call. Calls of active or inactive are those of the source.
# Experiments:
# Assay in all cases: NCI-60 one-dose screen, 48 h (100 = growth as untreated, 0 = no growth, -100 = all killed)
# Details in all cases: 10 µM unless noted
# RPMI-8226 leukemia = system: RPMI-8226 leukemia
# OVCAR-8 ovarian = system: OVCAR-8 ovarian
# OVCAR-5 ovarian = system: OVCAR-5 ovarian
# OVCAR-4 ovarian = system: OVCAR-4 ovarian
# SK-OV-3 ovarian = system: SK-OV-3 ovarian
# IGROV1 ovarian = system: IGROV1 ovarian
# OVCAR-3 ovarian = system: OVCAR-3 ovarian
# HS 578T breast = system: HS 578T breast
# NCI/ADR-RES ovarian = system: NCI/ADR-RES ovarian
# T-47D breast = system: T-47D breast
# MDA-MB-435 melanoma = system: MDA-MB-435 melanoma
# SW-620 colon = system: SW-620 colon
# MCF7 breast = system: MCF7 breast
# HCC-2998 colon = system: HCC-2998 colon
# KM12 colon = system: KM12 colon
# BT-549 breast = system: BT-549 breast
# HCT-116 colon = system: HCT-116 colon
Compound,growth (RPMI-8226 leukemia),growth (OVCAR-8 ovarian),growth (OVCAR-5 ovarian),growth (OVCAR-4 ovarian),growth (SK-OV-3 ovarian),growth (IGROV1 ovarian),growth (OVCAR-3 ovarian),growth (HS 578T breast),growth (NCI/ADR-RES ovarian),growth (T-47D breast),growth (MDA-MB-435 melanoma),growth (SW-620 colon),growth (MCF7 breast),growth (HCC-2998 colon),growth (KM12 colon),growth (BT-549 breast),growth (HCT-116 colon)
Cc1ccc(S(=O)(=O)n2cc(CNc3ccc(N4CCOCC4=O)cc3)c3ccccc32)cc1,67.9%,81.7%,30.1%,62.3%,87.4%,67.5%,86.8%,89.6%,78%,56.9%,97%,78.7%,61.9%,97.8%,96.7%,–,–
CCN1C(=O)N(CC)C2Nn3c(s/c(=C\c4cccc([N+](=O)[O-])c4)c3=O)=NC21 (stereo not drawn),64.8%,44.7%,45.4%,59.6%,51.7%,53.1%,9.24% (active),41.3%,–,59.5%,-36.8% (active),36.4%,35%,87.7%,26.7%,58.5%,23.6%
C[C@H]1[C@H]2[C@H]3CC[C@@H]4[C@@]5(C)C/C(=C/c6cccnc6)C(=O)C(C)(C)[C@@H]5CC[C@@]4(C)[C@]3(C)CC[C@]23CO[C@]1(C)[C@@H](C(=O)/C=C\c1cccnc1)C3,5.06% (active),-13.6% (active),-4% (active),18.6%,58.9%,1.25% (active),-43.7% (active),11.2%,2.97% (active),24.6%,-7.3% (active),-26.4% (active),9.88% (active),-67.2% (active),-55.6% (active),–,-45.6% (active)
O=C(CSc1nccc(Nc2ccc(S(=O)(=O)Nc3nccs3)cc2)n1)c1ccc(F)cc1,108%,98.1%,106%,99.2%,97.6%,106%,111%,97.9%,101%,84%,104%,99.6%,96.9%,107%,106%,–,95.9%
COc1ccccc1N1C(=O)/C(=C/C2=Cc3ccccc3OC2)SC1=S,91.4%,102%,99.2%,83.2%,95.2%,97.2%,101%,94.6%,109%,89.7%,97.8%,95.4%,95.5%,102%,99.6%,–,84.9%
CCN(CC)S(=O)(=O)c1cccc(-c2ccc3c(NC(=O)C4CC4)n[nH]c3c2)c1,11% [6.25 µM],14.7% [6.25 µM],51.6% [6.25 µM],18.7% [6.25 µM],28.6% [6.25 µM],34.7% [6.25 µM],17.3% [6.25 µM],23.8% [6.25 µM],79.7% [6.25 µM],–,7.53% [6.25 µM] (active),26.1% [6.25 µM],6.78% [6.25 µM] (active),43.9% [6.25 µM],12.6% [6.25 µM],1.05% [6.25 µM] (active),11.9% [6.25 µM]
O=C1Nc2ccccc2/C1=C/c1cn(C(=O)c2ccc(Cl)cc2)c2ccccc12,74.5%,95.1%,110%,78.3%,104%,72.7%,98.7%,106%,104%,–,110%,102%,59.1%,–,40.9%,96.4%,91.6%
NS(=O)(=O)c1ccc(-n2nc(C(=O)N/N=C\c3ccc(F)cc3)cc2-c2ccc(Cl)cc2)cc1,104%,96.8%,103%,97.8%,93.5%,76.1%,99.8%,86%,106%,79.5%,94.3%,95.8%,81.3%,98%,96.9%,–,98%
COc1ccc(Cl)cc1NC(=O)C(Br)C(Br)C(=O)O (stereo not drawn),11.7%,45.3%,122%,30.5%,101%,-14.4% (active),9.69% (active),86.3%,-13.8% (active),19.9%,34.2%,8.71% (active),23.8%,38.6%,83.2%,–,8.19% (active)
COC(=O)/C=C1\S/C(=N\NS(=O)(=O)c2ccc(C)cc2)N(c2ccccc2)C1=O,106%,99.8%,109%,91%,111%,103%,105%,98.9%,–,99.2%,102%,106%,94.5%,121%,101%,115%,103%
N/C(=N/N=C/c1ccccc1)N/N=C\c1ccccc1,55.3%,65.2%,83.4%,87.2%,72.4%,73%,12.6%,67.7%,10.7%,37.6%,-3.26% (active),33.5%,31.6%,–,35%,–,35.9%
C=CCNc1nc(NN2C(=O)c3cccc4cccc(c34)C2=O)nc(-n2cnc3ccccc32)n1,65.7%,81.5%,77.2%,52.5%,40.9%,46.7%,84.5%,–,72%,54.8%,97.5%,90.6%,55.1%,91.8%,18.6%,82.5%,79.8%
COC(=O)c1c2c(c(C)[n+]([O-])c1C)C(=O)C(NCc1ccc(F)c(Cl)c1)=CC2=O,20.6%,-14.5% (active),38.2%,-96.4% (active),87.2%,3.18% (active),-21.3% (active),68%,–,-5.44% (active),-82.4% (active),5.47% (active),-32.8% (active),13.3%,11.5%,43.7%,0.429% (active)
O=C1NC(=Nc2ccc(Cl)cc2)S/C1=C\c1cn(-c2ccccc2)nc1-c1ccccc1,83.3%,75.1%,98.6%,0.154% (active),104%,79.7%,89.2%,71%,–,47.4%,90.1%,75.2%,69.1%,100%,97.5%,84.3%,63.8%
CCN(CC)c1ccc(C(=O)c2ccc(N(CC)CC)cc2)cc1,20.8%,32.2%,40.8%,61.4%,-1.44% (active),37.3%,-20.3% (active),36.2%,-27.8% (active),20.1%,0.459% (active),26.4%,13.5%,–,25.1%,–,10.2%
Cc1nc2ccccc2n1CC1NC(=O)NC1=O (stereo not drawn),106%,96.4%,99.3%,102%,95.9%,104%,105%,102%,–,103%,99.8%,97.6%,96.2%,115%,102%,107%,106%
C[C@H]1[C@H]2[C@H]3CC[C@@H]4[C@@]5(C)C/C(=C/c6ccco6)C(=O)C(C)(C)[C@@H]5CC[C@@]4(C)[C@]3(C)CC[C@]23CO[C@]1(C)[C@@H](C(=O)/C=C\c1ccco1)C3,78%,98.8%,113%,90.7%,108%,101%,103%,94%,–,80.3%,43.4%,99.3%,88.8%,108%,99.8%,111%,101%
CC1(C)CC(=O)CC2(C1)N=C(N)Nc1nc3ccccc3n12 (stereo not drawn),94.4%,104%,98.7%,91.7%,101%,90.5%,111%,137%,106%,106%,104%,109%,89.4%,–,108%,–,96.8%
